This is part of a sample that, as a whole, favours compounds with a hit. Of some 83,000 tested, about 20% had one in any assay.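 Interpretation: 100, growth as untreated; towards 0, rising growth inhibition; 0, no net growth; 0 to -100, cell death. Compounds scoring below 10 were considered active.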 Active and inactive are the calls of the source.
What was measured:
Test in all cases: NCI-60 one-dose screen, 48 h (100 = growth as untreated, 0 = no growth, -100 = all killed)
Conditions in all cases: 10 µM unless noted
SR leukemia = tested on: SR leukemia
RPMI-8226 leukemia = tested on: RPMI-8226 leukemia
OVCAR-8 ovarian = tested on: OVCAR-8 ovarian
OVCAR-5 ovarian = tested on: OVCAR-5 ovarian
OVCAR-4 ovarian = tested on: OVCAR-4 ovarian
SK-OV-3 ovarian = tested on: SK-OV-3 ovarian
IGROV1 ovarian = tested on: IGROV1 ovarian
OVCAR-3 ovarian = tested on: OVCAR-3 ovarian
HS 578T breast = tested on: HS 578T breast
NCI/ADR-RES ovarian = tested on: NCI/ADR-RES ovarian
T-47D breast = tested on: T-47D breast
BT-549 breast = tested on: BT-549 breast
MDA-MB-435 melanoma = tested on: MDA-MB-435 melanoma
SW-620 colon = tested on: SW-620 colon
MCF7 breast = tested on: MCF7 breast
HCT-116 colon = tested on: HCT-116 colon
HCC-2998 colon = tested on: HCC-2998 colon
KM12 colon = tested on: KM12 colon

Measured: growth

O=C1Nc2ccc(F)cc2/C1=C\c1nc(-c2ccccc2F)n2ccccc12
inactive: SR leukemia 66.7% | RPMI-8226 leukemia 96.8% | OVCAR-8 ovarian 80.6% | OVCAR-5 ovarian 67.2% | OVCAR-4 ovarian 110% | SK-OV-3 ovarian 101% | IGROV1 ovarian 75.5% | OVCAR-3 ovarian 126% | HS 578T breast 103% | NCI/ADR-RES ovarian 74.4% | T-47D breast 88% | BT-549 breast 102% | MDA-MB-435 melanoma 101% | SW-620 colon 44.9% | MCF7 breast 47.9% | HCT-116 colon 44.2% | HCC-2998 colon 100% | KM12 colon 97.2%

COc1ccc(/C(C)=C(\c2ccc(Cl)cc2)c2ccc(OCCN3CCCC3)cc2)cc1
inactive: OVCAR-8 ovarian 51.6% | OVCAR-5 ovarian 64.7% | OVCAR-4 ovarian 63.5% | SK-OV-3 ovarian 82.9% | IGROV1 ovarian 48.9% | OVCAR-3 ovarian 63.7% | HS 578T breast 51.5% | NCI/ADR-RES ovarian 70.6% | T-47D breast 45.9% | BT-549 breast 57.9% | MDA-MB-435 melanoma 39.2% | SW-620 colon 25.1% | MCF7 breast 13% | HCT-116 colon 23.6% | HCC-2998 colon 87% | KM12 colon 24.5%
active: SR leukemia -21.6% | RPMI-8226 leukemia -20.3%

CCCCN1C(=O)/C(=c2\sc3n(c2=O)NC2C(N=3)N(CC)C(=O)N2CC)c2ccccc21 (stereo not given)
inactive: SR leukemia 24.5% | RPMI-8226 leukemia 60.2% | OVCAR-8 ovarian 36.2% | OVCAR-5 ovarian 48.4% | OVCAR-4 ovarian 50.8% | SK-OV-3 ovarian 77.2% | IGROV1 ovarian 47% | HS 578T breast 40.2% | NCI/ADR-RES ovarian 20.5% | T-47D breast 18.7% | BT-549 breast 73.4% | SW-620 colon 36.2% | MCF7 breast 25% | HCT-116 colon 13.1% | HCC-2998 colon 64.1% | KM12 colon 20.3%
active: OVCAR-3 ovarian 0.018% | MDA-MB-435 melanoma -41.6%

CCOC(=O)c1n[nH]n2c1nc(=O)c1cnn(C)c12
inactive: SR leukemia 85.3% | RPMI-8226 leukemia 101% | OVCAR-8 ovarian 102% | OVCAR-5 ovarian 112% | OVCAR-4 ovarian 102% | SK-OV-3 ovarian 101% | IGROV1 ovarian 108% | OVCAR-3 ovarian 101% | HS 578T breast 105% | NCI/ADR-RES ovarian 103% | T-47D breast 96.5% | BT-549 breast 133% | MDA-MB-435 melanoma 105% | SW-620 colon 108% | MCF7 breast 92.8% | HCT-116 colon 114% | HCC-2998 colon 100% | KM12 colon 95.7%

CCNC(=O)Oc1ccc(/C(=C(/C)Cc2ccc(OC)cc2)c2ccc(OCCN3CCCCCC3)cc2)cc1
active: SR leukemia -51.7%
inactive: RPMI-8226 leukemia 20.3% | OVCAR-8 ovarian 75.4% | OVCAR-5 ovarian 94.8% | OVCAR-4 ovarian 87.9% | SK-OV-3 ovarian 87.7% | IGROV1 ovarian 78% | OVCAR-3 ovarian 59.5% | HS 578T breast 67.2% | NCI/ADR-RES ovarian 76.7% | T-47D breast 35.9% | BT-549 breast 89.1% | MDA-MB-435 melanoma 81.6% | SW-620 colon 70.7% | MCF7 breast 22.2% | HCT-116 colon 56.3% | HCC-2998 colon 63.3% | KM12 colon 53.9%

CC1(C)CCC(S(=O)(=O)c2ccc3c(c2)/C(=N\O)c2cc(S(=O)(=O)N4CCN(c5ccc(F)cc5O)CC4)ccc2-3)CC1
active: SR leukemia -48.5% | RPMI-8226 leukemia -45.9% | OVCAR-8 ovarian -71.7% | OVCAR-5 ovarian -69.3% | OVCAR-4 ovarian -94% | SK-OV-3 ovarian -98.5% | IGROV1 ovarian -38.4% | OVCAR-3 ovarian -83.4% | HS 578T breast -54.1% | NCI/ADR-RES ovarian -3.41% | T-47D breast -90.6% | BT-549 breast -86.7% | MDA-MB-435 melanoma -92.3% | SW-620 colon -81.5% | MCF7 breast -67.9% | HCT-116 colon -96.6% | HCC-2998 colon -92.1% | KM12 colon -90.3%

COc1cc(/C=C2\C(=O)N(c3c(Cl)cccc3Cl)c3ccccc32)cc(OC)c1OCCCCCCn1c2ccccc2c(=O)c2ccccc21
inactive: SR leukemia 85.7% | RPMI-8226 leukemia 102% | OVCAR-8 ovarian 98.3% | OVCAR-5 ovarian 88.6% | OVCAR-4 ovarian 95.5% | SK-OV-3 ovarian 110% | IGROV1 ovarian 75.5% | OVCAR-3 ovarian 104% | HS 578T breast 113% | NCI/ADR-RES ovarian 109% | T-47D breast 89.6% | BT-549 breast 94.4% | MDA-MB-435 melanoma 103% | SW-620 colon 106% | MCF7 breast 92% | HCT-116 colon 95.9% | HCC-2998 colon 112% | KM12 colon 103%

O=C(Nc1ccc(F)cc1)Nc1ccccc1CNc1nc(Nc2ccc(OCCN3CCCC3)cc2)ncc1Cl
active: SR leukemia 2.14% | RPMI-8226 leukemia -4.89% | OVCAR-4 ovarian -7.62% | OVCAR-3 ovarian -43.1%
inactive: OVCAR-8 ovarian 23.1% | OVCAR-5 ovarian 16.9% | SK-OV-3 ovarian 92.8% | IGROV1 ovarian 56.2% | HS 578T breast 74.3% | NCI/ADR-RES ovarian 44.5% | T-47D breast 100% | BT-549 breast 84.9% | MDA-MB-435 melanoma 16.3% | SW-620 colon 27.8% | MCF7 breast 32.5% | HCT-116 colon 21.8% | HCC-2998 colon 48.6% | KM12 colon 49.6%

O=C(/C=C/C12c3ccccc3C(c3ccccc31)C1C(=O)NC(=O)C12)c1ccccn1 (stereo not given)
active: SR leukemia -8.33% | RPMI-8226 leukemia -27.6% | OVCAR-8 ovarian 1.98% | SK-OV-3 ovarian 5.83% | IGROV1 ovarian -12.3% | OVCAR-3 ovarian -8.72% | T-47D breast 9.45% | MDA-MB-435 melanoma -23.7% | SW-620 colon -1.62% | HCT-116 colon -65% | KM12 colon 1.06%
inactive: OVCAR-5 ovarian 21% | OVCAR-4 ovarian 35.3% | HS 578T breast 40.1% | NCI/ADR-RES ovarian 11.3% | BT-549 breast 11% | MCF7 breast 10.4% | HCC-2998 colon 16.5%

Oc1c(I)cc(-c2nc3ccccc3s2)cc1CN(Cc1ccccn1)Cc1ccccn1
active: SR leukemia 6.31% | IGROV1 ovarian 5.99% | NCI/ADR-RES ovarian -2.29% | HCC-2998 colon 9.25%
inactive: RPMI-8226 leukemia 15.2% | OVCAR-8 ovarian 10.9% | OVCAR-5 ovarian 49.7% | OVCAR-4 ovarian 31.9% | SK-OV-3 ovarian 18.5% | OVCAR-3 ovarian 31.5% | HS 578T breast 46.8% | T-47D breast 17% | BT-549 breast 22% | MDA-MB-435 melanoma 33.3% | SW-620 colon 21.3% | MCF7 breast 13.7% | HCT-116 colon 16.1% | KM12 colon 28.4%

CCCC(O)Cn1ncc(C(=O)OCC)c1NC(=O)NCc1cccc(F)c1 (stereo not given)
inactive: SR leukemia 80.1% | RPMI-8226 leukemia 75.2% | OVCAR-8 ovarian 94.8% | OVCAR-5 ovarian 100% | OVCAR-4 ovarian 87.2% | SK-OV-3 ovarian 100% | IGROV1 ovarian 97.2% | OVCAR-3 ovarian 99.7% | HS 578T breast 110% | NCI/ADR-RES ovarian 95.5% | T-47D breast 88.2% | BT-549 breast 78.5% | MDA-MB-435 melanoma 101% | SW-620 colon 107% | MCF7 breast 91.8% | HCT-116 colon 71.6% | HCC-2998 colon 90.6% | KM12 colon 105%

CC(C)(C)C(=O)/C=C/c1ccc([N+](=O)[O-])cc1
active: SR leukemia 8.57% | MCF7 breast 8.67%
inactive: RPMI-8226 leukemia 23.5% | OVCAR-8 ovarian 76.8% | OVCAR-5 ovarian 108% | OVCAR-4 ovarian 91.5% | SK-OV-3 ovarian 98.7% | IGROV1 ovarian 96% | OVCAR-3 ovarian 84.9% | HS 578T breast 90.2% | NCI/ADR-RES ovarian 60.2% | T-47D breast 65.8% | BT-549 breast 78.5% | MDA-MB-435 melanoma 47.1% | SW-620 colon 20% | HCT-116 colon 42.2% | HCC-2998 colon 119% | KM12 colon 31.9%

COC(=O)c1nc(-c2ccccc2)oc1S(=O)(=O)N1CCC(C(N)=O)CC1
active: SR leukemia -3.16%
inactive: RPMI-8226 leukemia 41.3% | OVCAR-8 ovarian 83.7% | OVCAR-5 ovarian 76.7% | OVCAR-4 ovarian 61.2% | SK-OV-3 ovarian 101% | IGROV1 ovarian 51.4% | OVCAR-3 ovarian 16.2% | HS 578T breast 86.7% | NCI/ADR-RES ovarian 111% | T-47D breast 36% | BT-549 breast 76.2% | MDA-MB-435 melanoma 59.5% | SW-620 colon 25.4% | MCF7 breast 32% | HCT-116 colon 43.9% | HCC-2998 colon 104% | KM12 colon 87.8%

Cc1cc(C)c(-c2c(O)c(Br)c(-c3c(C)cc(C)c(Br)c3C)c(O)c2Br)c(C)c1Br
active: OVCAR-8 ovarian 2.91% | IGROV1 ovarian -29.9% | OVCAR-3 ovarian -24.1% | T-47D breast -19.4% | SW-620 colon 3.38% | MCF7 breast 6.48% | HCT-116 colon 9.25%
inactive: SR leukemia 18.5% | RPMI-8226 leukemia 26.3% | OVCAR-5 ovarian 64.9% | OVCAR-4 ovarian 23.7% | SK-OV-3 ovarian 46.7% | HS 578T breast 41.5% | NCI/ADR-RES ovarian 44.1% | BT-549 breast 22.2% | MDA-MB-435 melanoma 13.1% | HCC-2998 colon 37.3% | KM12 colon 12.2%

Cn1ccnc1C(=O)/C=C/c1ccc(C(=O)Nc2ccc(F)cc2)cc1
inactive: OVCAR-8 ovarian 18.3% | OVCAR-5 ovarian 21.4% | OVCAR-4 ovarian 28.5% | SK-OV-3 ovarian 59.1% | OVCAR-3 ovarian 10.8% | HS 578T breast 40.9% | NCI/ADR-RES ovarian 11.2% | T-47D breast 23.4% | MDA-MB-435 melanoma 18.3% | MCF7 breast 19%
active: SR leukemia 2.09% | RPMI-8226 leukemia -17.1% | IGROV1 ovarian 7.02% | BT-549 breast -14.9% | SW-620 colon 4.13% | HCT-116 colon -81.5% | HCC-2998 colon -0.654% | KM12 colon 3.4%
